Experimental data published in PubChem BioAssay (Tox21).
Records with an inconclusive call do not appear. Active and inactive are the calls of the source. Calls follow the shape of the dose curve; as a rule, active = well fitted activation curve with a large enough effect in the repeat runs; inconclusive = weak or mixed curves; inactive = no such curve, though single readings can be large or run the other way.

Assay: qHTS assay for small molecules that induce genotoxicity in human embryonic kidney cells expressing luciferase-tagged ATAD5 (AID 651632); also: nearly all actives have a fitted effect of over 15% in size
Details: HEK293T ATAD5-luciferase induction, 16 h; series mostly up to 83.3 µM; activation: at the top concentration
Description: U.S. Tox21 Program National Center for Advancing Translational Sciences [NCATS] NIH Chemical Genomics Center [NCGC] U.S. Environmental Protection Agency [EPA] National Institutes of Environmental Health Sciences [NIEHS] National Toxicology Program [NTP] U.S. Food and Drug Administration [FDA] Tox21 Assay Overview: As cancer cells divide rapidly and during every cell division they need to duplicate their genome by DNA replication. The failure to do so results in the cancer cell death. Based on this concept, many chemotherapeutic agents were developed but have limitations such as low efficacy and severe side effects etc. A new cell based assay was developed to find the compounds that effectively block DNA replication either by directly damaging DNA or by inhibiting other cellular mechanisms. Enhanced Level of Genome Instability Gene 1 (ELG1; human ATAD5) protein levels increase in response to various types of DNA damage. Using a luciferase reporter-gene tagged with ATAD5, a cell-based assay [developed by Kyungjae Myung, NHGRI, NIH] was used to measure the induction of ATAD5 in human embryonic kidney cells (HEK293T). So, increase in luciferase activity can be used to identify the compounds that cause genetic stress.
Tox21 Assay Protocol Summary: For genotoxicity screening, 2,000 cells in 5 uL/well were dispensed into white, solid-bottom 1536-well plates using a Multidrop Combi (Thermo Scientific) dispenser. Following transfer of 23 nL compound or DMSO vehicle by a pin tool, the plates were incubated 16 hr at 37C and 5% CO2. 5 ul Amplite (AAT Bioquest, Inc.) was then added to each plate and following 30 min incubation at room temperature, luciferase activity was quantified on a ViewLux CCD-based plate reader.
% is scaled to controls: 0 for no effect and ±100 for the full control effect.

With CC(Cl)Cl as the compound, how does the “activation” value read?
Its value is 4.37% (inactive).

For O=[N+]([O-])c1ccccc1CCl, which “activation” value is on record?
Its value is -2.04% [at 95.3 µM] (inactive).

For COCC(C)N(C(=O)CCl)c1c(C)csc1C (stereo not given), which Potency is on record?
The Potency was “inactive”.

Which “activation” value does the source give for Oc1ccc(Cl)c(Cl)c1Cl here?
The value was -10.2% [at 95.3 µM] (inactive).

Which “activation” value does the source give for Brc1ccccc1 here?
Its value is 0.263% (inactive).

With Clc1cccc(SC2CCNCC2)n1 as the compound, how does the “activation” value read?
The value was -5.84% (inactive).

For O=C(NC(=O)c1c(F)cccc1F)Nc1cc(Cl)c(Oc2ncc(C(F)(F)F)cc2Cl)c(Cl)c1, which “activation” value is on record?
The value was -4.54% (inactive).

For O=C(N[C@H](c1ccccc1)[C@@H]1CN2CCC1CC2)c1c(Cl)ccc(C(F)(F)F)c1Cl, which “activation” value is on record?
The value was -5.57% [at 95.3 µM] (inactive).

With CCC(COC(=O)c1cc(OC)c(OC)c(OC)c1)(c1ccccc1)N(C)C (stereo not given) as the compound, how does the “activation” value read?
Its value is -2.56% (inactive).

For O=C1C(Cl)C(CCl)CN1c1cccc(C(F)(F)F)c1 (stereo not given), which “activation” value is on record?
Its value is -6.55% (inactive).

Which “activation” value does the source give for Cc1ccc(-c2c(Cl)nc(C#N)n2S(=O)(=O)N(C)C)cc1 here?
The value was -9.17% (inactive).

Which “activation” value does the source give for CN(N=O)c1ccc([N+](=O)[O-])cc1 here?
Its value is 3.29% (inactive).

Which “activation” value does the source give for c1cc2ccc3cccc4ccc(c1)c2c34 here?
The value was -5.17% [at 95.3 µM] (inactive).

With ClCCCCBr as the compound, how does the “activation” value read?
The value was 2.1% [at 95.3 µM] (inactive).

With O=C(O)c1ccccc1C(=O)Nc1cccc2ccccc12 as the compound, how does the “activation” value read?
Its value is -3.56% (inactive).

With COCCOCCO as the compound, how does the “activation” value read?
The value was 3.51% (inactive).

For NC(=O)C(Cl)(Cl)Cl, which “activation” value is on record?
The value was 4.63% [at 95.3 µM] (inactive).

With C=CC(=O)OC(C)(C)C as the compound, how does the “activation” value read?
The value was -0.759% (inactive).

With C[C@@H]1CC[C@H]2[C@@H](C)C(=O)O[C@@H]3O[C@@]4(C)CC[C@@H]1[C@]32OO4 as the compound, how does the “activation” value read?
Its value is -9.88% (inactive).

For C=CC(=O)OCC(C)C, which “activation” value is on record?
Its value is 1.25% (inactive).

With O=NN1CCNCC1 as the compound, how does the “activation” value read?
Its value is 0.296% [at 95.3 µM] (inactive).

Which “activation” value does the source give for Cl/C=C\Cl here?
The value was -5.85% (inactive).

For CCc1ccc(C(=O)NN(C(=O)c2cc(C)cc(C)c2)C(C)(C)C)cc1, which “activation” value is on record?
The value was -8.76% (inactive).

Which “activation” value does the source give for CCOP(=S)(Oc1ccc([N+](=O)[O-])cc1)c1ccccc1 (stereo not given) here?
The value was -1.73% (inactive).

Which “activation” value does the source give for O=S(=O)(O)C(F)(F)C(F)(F)C(F)(F)C(F)(F)F here?
The value was 4.62% [at 95.3 µM] (inactive).

Which “activation” value does the source give for CCCCC(CC)COP(=O)(Oc1ccccc1)Oc1ccccc1 (stereo not given) here?
Its value is -4.68% (inactive).

Which “activation” value does the source give for CCOP(=S)(OCC)Oc1cc(Cl)c(Br)cc1Cl here?
Its value is -2.37% (inactive).

Which “activation” value does the source give for CN1C[C@H](CNC(=O)OCc2ccccc2)C[C@@H]2c3cccc4c3c(cn4C)C[C@H]21 here?
Its value is -6.09% (inactive).

With CC[C@H]1C[C@H]2[C@@H]3CCC4=CC(=O)CC[C@@H]4[C@H]3CC[C@]2(C)[C@H]1O as the compound, how does the “activation” value read?
The value was -1.44% (inactive).

Which “activation” value does the source give for Cn1cc[n+](C)c1 (tested in a mixture with another compound) here?
Its value is 2.57% [at 95.3 µM] (inactive).

For CS/C(C)=N/OC(=O)N(C)SN(C)C(=O)O/N=C(\C)SC, which “activation” value is on record?
Its value is -7.33% (inactive).

Which Potency does the source give for O=C1CN=C(c2ccccc2)c2cc(Cl)ccc2N1CC1CC1 here?
The Potency was “inactive”.

Which “activation” value does the source give for CCCCc1c(C)nc(NCC)nc1OS(=O)(=O)N(C)C here?
Its value is -8.99% (inactive).

Which “activation” value does the source give for CO/N=C(/C(=O)OC)c1ccccc1COc1ccccc1C here?
The value was -6.49% (inactive).

With COP(=S)(Oc1cc(Cl)c(Br)cc1Cl)c1ccccc1 (stereo not given) as the compound, how does the “activation” value read?
The value was -8.2% (inactive).

With COP(=S)(OC)Oc1cc(Cl)c(I)cc1Cl as the compound, how does the “activation” value read?
The value was -6.36% (inactive).

Which “activation” value does the source give for NC(=O)CI here?
Its value is 0.958% [at 95.3 µM] (inactive).

With II as the compound, how does the “activation” value read?
Its value is -1.12% (inactive).

For CCOc1nc(F)cc2nc(S(=O)(=O)Nc3c(Cl)cccc3Cl)nn12, which “activation” value is on record?
Its value is -6.72% (inactive).

For CCCN(CCCl)c1c([N+](=O)[O-])cc(C(F)(F)F)cc1[N+](=O)[O-], which “activation” value is on record?
Its value is -8.14% (inactive).
